High-throughput results (PubChem)
Sampled rows, rich in hits. Any-hit rate of the full collection: about 1.9%.
eIF4H FP inh – inhibitors of RNA binding by human eIF4H | Q15056 | eIF4H fluorescence polarization binding assay | inhibition, % at 35 µM | hit rate 0.94% among 290,000;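 also: calls also rest on retests at 20 µM and on dose response follow-up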
GRK2 inh – inhibitors of human GRK2 displacing RNA aptamer; hit rate 0.59% among 330,000; inhibition of aptamer binding, % at 10 µM; AID 488847; P25098; bead flow cytometry, FAM-aptamer displacement from GRK2;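 active = inhibition of aptamer binding above 40%, roughly 3 SD of noise, on plates passing a quality check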;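 also: median bead fluorescence of bound FAM aptamer so fluorescent compounds give negative values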
PERK inhibitor – human PERK inhibition, primary cell-based screen; Q9NZJ5; CHO PERK-DD fusion, SEAP luminescence translation reporter; inhibition, % at 5.6 µM; hit rate 0.17% among 220,000; AID 1416;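 active = inhibition above the mean inhibition of all tested compounds plus 3 SD, set separately per screening campaign, cut at about 2.9% in these data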;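 also: PERK kinase domain activated by AP20187 dimerizer at 100 nM; 0% = DMSO with dimerizer and 100% = rapamycin at 8.4 µM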
PABP1 MLLE inh – inhibitors of microRNA-mediated deadenylation, human PABP1 MLLE binding; P11940; GST-MLLE / FITC-PAM2 fluorescence polarization; inhibition, % at 20 µM; hit rate 0.36% among 360,000; AID 588489; in the data active = inhibition above about 35%, passing the limit was not always enough;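 also: plate controls were DMSO wells with GST-MLLE for no effect and wells lacking GST-MLLE protein for full effect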
Target sequence (P11940 whole entry, looked up): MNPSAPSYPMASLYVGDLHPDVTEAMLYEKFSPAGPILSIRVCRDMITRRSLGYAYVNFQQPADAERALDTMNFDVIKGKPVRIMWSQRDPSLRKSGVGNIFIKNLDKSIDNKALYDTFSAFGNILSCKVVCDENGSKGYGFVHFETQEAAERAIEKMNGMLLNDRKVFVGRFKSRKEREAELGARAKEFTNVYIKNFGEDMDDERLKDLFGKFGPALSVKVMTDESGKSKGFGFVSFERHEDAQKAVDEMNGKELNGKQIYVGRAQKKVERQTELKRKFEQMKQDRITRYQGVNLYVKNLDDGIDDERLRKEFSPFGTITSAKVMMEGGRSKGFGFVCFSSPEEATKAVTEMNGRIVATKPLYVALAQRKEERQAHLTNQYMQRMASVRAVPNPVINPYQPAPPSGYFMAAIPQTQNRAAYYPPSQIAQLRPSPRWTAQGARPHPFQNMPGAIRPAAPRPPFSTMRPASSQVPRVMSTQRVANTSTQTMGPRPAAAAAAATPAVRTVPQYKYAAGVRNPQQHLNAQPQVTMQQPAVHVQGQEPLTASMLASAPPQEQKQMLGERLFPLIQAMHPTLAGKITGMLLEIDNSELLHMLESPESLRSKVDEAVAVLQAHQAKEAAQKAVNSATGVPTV
PABP FP inh – PABP-poly(A) binding inhibition. hit rate 1% among 290,000. PABP-poly(A) RNA binding, fluorescence polarization. P11940. inhibition, % at 35 µM. AID 2014;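 also: calls also rest on retests at 20 µM and on dose response follow-up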
Active calls of the source: *; i = inactive; ? = inconclusive; / = not tested or not shown; + = active, no number. Unless noted, no rule for the calls is given here.

SMILES | eIF4H FP inh | GRK2 inh | PERK inhibitor | PABP1 MLLE inh | PABP FP inh
Cc1nc(-c2ccccc2)[nH]c(=O)c1Oc1ccc(Cl)cc1Cl | 1 | 0 | 1 | -14 | 10
N#Cc1c(NC(=O)CSc2nnc(-c3ccco3)n2-c2ccccc2)sc2c1CCC2 | 49 | 0 | -1 | -13 | 8
CCC(CC)n1c(C)cc(=O)n1C(CC)CC | / | / | / | 1 | /
CCC(C)NS(=O)(=O)c1ccc(OCC(=O)NCc2ccccn2)cc1 (stereo not given) | -17 | 0 | 3.2* | -7 | -8
O=C(O)CCCN1C(=O)C(=O)/C(=C(/O)c2ccc(Cl)cc2)C1c1ccccc1 (stereo not given) | -2 | 3 | 1 | 51* | 7
CCn1c(CC(=O)Nc2ccccc2)nnc1SCC(=O)Nc1nnc(C)s1 | -1 | 1 | / | -4 | 11
COc1ccc(N(CCN2C(=O)c3ccccc3C2=O)C(=O)c2cccc([N+](=O)[O-])c2)cc1 | + | 0 | 0 | -9 | 72*
Cc1onc(-c2ccccc2Cl)c1C(=O)OCC(=O)N1CCN(c2ccccc2)CC1 | / | 0 | / | 4 | /
Nc1cc(N)c(OCC(F)(F)F)cc1OCC(F)(F)F | 106* | 4 | 1 | 18 | 90*
CC1CCCCN1CC(=O)Nc1sc2c(c1C#N)CCC2 (stereo not given) | 69* | 0 | -1 | -10 | 54*
CCN1CCc2nc3sc(C(=O)N4CCc5ccccc5C4)c(N)c3cc2C1 | 98* | 0 | / | -27 | 89*
COc1ccc2[nH]c3c(=O)n(Cc4ccc(C(=O)NCC5CCCO5)cc4)c(=S)[nH]c3c2c1 (stereo not given) | 61* | 0 | 1 | -36 | +
COc1ccc2[nH]c(C)c(C(=O)CN3CCN(C/C=C/c4ccccc4)CC3)c2c1 | 3 | 4 | -1 | -1 | -2
COc1ccc(-c2nc(C)ncc2-c2csc(C)n2)c(O)c1 | 73* | 0 | 0 | 13 | +
O=C(NCCc1ccccn1)c1c(-c2ccsc2)sc2ccccc12 | / | 70* | / | -22 | /
C=CCn1c(SCC(N)=O)nc2scc(-c3ccc(C)o3)c2c1=O | -3 | 1 | 1 | 14 | -8
CCOc1ccc(C(=O)CC(C(=O)O)N2CCCCC2)cc1 (stereo not given) | / | 43* | / | 32 | /
COc1ccc(CCNS(=O)(=O)c2ccc3c(c2)OCCO3)cc1OC | 4 | 0 | 0 | -7 | -2
C=CCc1c(C)nc(-c2ccccc2)nc1Nc1ccccc1O | 69 | 4 | 0 | 0 | +
CCCCC(=O)N(C)c1c(CC)nc2c(OCc3cccc(Cl)c3)cccn12 | / | / | / | -1 | /
CCN(c1ccccc1)S(=O)(=O)c1cc(C(=O)O)ccc1C | 53* | 8 | 1 | -12 | 26*
CCOC(=O)/C(=C\c1ccc(C)cc1)NC(=O)c1ccccc1 | 78* | 4 | -1 | 5 | 54*
COc1ccc(CNC(=O)CSc2nc3c(c(=O)n(C)c(=O)n3C)n2C)cc1 | / | / | 0 | / | /
COc1cccc(/C=N/NC(=O)c2ccncc2)c1OC(=O)c1ccc(Br)cc1 | ? | 0 | / | 59* | ?
COC(=O)C1=C(C)NC(=O)/C1=C\c1cc(C)n(-c2cccc(C)c2)c1C | 121 | 2 | 0 | -6 | 119*
SMILES | eIF4H FP inh | GRK2 inh | PERK inhibitor | PABP1 MLLE inh | PABP FP inh
COc1ccc2oc3c(ccc[n+]3C)c(=O)c2c1 | / | / | / | -127 | /
COc1ccccc1OCCc1nnc(N)s1 | -11 | 0 | 3.3* | -14 | 1
CC(=O)c1ccc2c(c1)C1C=CCC1C(c1ccncc1)N2 (stereo not given) | 0 | 2 | 0 | 6 | 7
Cc1cc(CNC(=O)CC2C(=O)NCCN2Cc2ccccc2)nn1C (stereo not given) | 47 | 0 | / | 19 | 13
CC12CCC(C(=O)C1)C1(C)CCCC(=O)C21 (stereo not given) | / | / | / | -3 | /
COc1ccc(NC(=O)CN2c3cccc4cccc(c34)S2(=O)=O)cc1OC | / | / | / | -4 | /
CCc1ccc(NC(=O)CCc2ccc(CC)o2)cc1 | 16 | 0 | / | -5 | 1
O=C(NCc1ccccc1)c1cc(C2CCCCN2C(=O)c2ccc(Cl)cc2)on1 (stereo not given) | / | / | / | 18 | /
COc1ccccc1CNC(=O)c1ccccc1NC(=O)C1=C(C)OCCS1 | -12 | 3 | / | 4 | 5
CCOc1ccc(CN(C)CC(=O)Nc2ccc3c(c2)CCC3)cc1OC | 76* | 0 | -1 | 1 | 3
CC(=O)Nc1ccc(NC(=O)c2ccc(-c3ccc([N+](=O)[O-])cc3)o2)cc1 | 53* | 0 | / | 1 | 7
CC1(C)CC(=O)c2cc(OCC(=O)N3CCCCCC3)ccc2O1 | 8 | 5 | 0 | 1 | 6
O=[N+]([O-])c1ncccc1OCc1ccc(Br)cc1F | 4 | 0 | / | -2 | 17
CCC(C)(C)NC(=O)CN(Cc1ccco1)C(=O)CCC(=O)Nc1nccs1 | -4 | 0 | / | -15 | -3
CCN1/C(=C/c2cc[n+](CCCS(=O)(=O)[O-])c3ccccc23)Sc2ccccc21 | 97* | 1 | 1 | -162 | 7
O=S1(=O)CCC(NC(=S)SCCOc2ccccc2)C1 (stereo not given) | 0 | 0 | 0 | 40* | -5
Cc1ccc(S(=O)(=O)CC(=O)c2cc(C)c(O)c(C)c2)cc1 | 2.8* | 0 | 0 | 6 | 61*
CC1(C)Oc2ccc3ccc(=O)oc3c2C(N2CCCCC2)C1O (stereo not given) | 42* | 0 | 1 | -17 | 64
COC(=O)c1cc(CNC(=O)c2ccc(N3CCCC3)c([N+](=O)[O-])c2)ccc1OC | 22 | 0 | / | 4 | 54*
COc1ccc(CCN2C(=O)NC(NC(=O)C(C)(C)C)(C(F)(F)F)C2=O)cc1OC (stereo not given) | 4 | 0 | -1 | 5 | 13
COc1ccc(CNC(=O)C2=CCN(S(=O)(=O)c3ccc(C)cc3)CC2)cc1 | -8 | 0 | 0 | 15 | 11
O=C(CS(=O)(=O)c1ccccc1)Nc1ccc(Cl)cn1 | -14 | 0 | / | -9 | -1
COc1ccc(N=Nc2n(C)c3ccccc3[n+]2C)cc1 | ? | / | 3.4* | / | ?
Cc1ccc(CNC(=O)CSc2nccn(-c3ccc(C)c(F)c3)c2=O)cc1 | / | 0 | / | 41* | /
COc1ccccc1CC(=O)N1CCCC(CCC(=O)NCc2ccccc2F)C1 (stereo not given) | -15 | 1 | -1 | 1 | -1
SMILES | eIF4H FP inh | GRK2 inh | PERK inhibitor | PABP1 MLLE inh | PABP FP inh
O=C(O)c1cccc(NC(=S)N/N=C/c2ccccc2OCc2cccc(Br)c2)c1 | 53* | / | 0 | 36 | -10
O=C(CCc1ccccc1)NC(=S)Nc1ccc(S(=O)(=O)N2CCOCC2)cc1 | -5 | 2 | 1 | 44* | 6
O=C(Nc1ccccc1-c1nc2ccccc2[nH]1)c1sc2ccccc2c1Cl | 2 | 0 | 1 | / | 7
CCOc1ccccc1-n1c(=S)sc2c(=O)n(-c3ccc(C)cc3)c(=S)[nH]c21 | + | 2 | 1 | 21 | 58*
CCC(C)c1ccc(S(=O)(=O)N2CCN(CC(O)COCC3CCCO3)CC2)cc1 (stereo not given) | / | / | / | 1 | /
Cc1cc(C)c(S(=O)(=O)/N=C2/C=C(Sc3ncn[nH]3)C(=O)c3ccccc32)cc1C | 7 | 6 | 1 | 45* | 11
Cc1cc(Br)ccc1NC(=O)CN(C)C(=O)C1CCN(C(=O)c2ccc(Cl)cc2)CC1 | / | / | / | 2 | /
